From the supplement of paper PMC8975748
Counter-ions that a name gives are not always drawn. ± gives the standard deviation of the averaged measurements.

Assays:
[1] = test system: Saccharomyces cerevisiae BY4741 SeMeCo community; assay: mean cell size (pixel area) (pixels); higher = larger cells; conditions: 10 µM; 24 h; SM minimal medium
How it was run: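 A fluorescent Saccharomyces cerevisiae BY4741 community carrying four plasmids was used, with each plasmid complementing one auxotrophy and bearing a fluorescent marker. An overnight preculture at OD600 = 1.0 was diluted to OD600 = 0.3, and 70 µl went into 384-well plates acoustically predosed with drug (final 10 µM) in SM medium for 24 h. After paraformaldehyde fixation, cells were imaged by automated confocal microscopy and analysed in Harmony, giving the mean cell pixel area per well. Each value is the average of 3 replicates. Same SeMeCo high-content imaging drug screen: Selleck FDA-approved drugs at 10 µM, 24 h in SM medium, 384-well plates, 3 replicates.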

[2] = test system: Saccharomyces cerevisiae BY4741 SeMeCo community; assay: z-score of prototroph abundance vs DMSO median; higher = larger share of this subpopulation than in DMSO controls; conditions: 10 µM; 24 h; SM minimal medium; subpopulation (auxotrophy): Prototroph
How it was run: (§1)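 Scoring was based on each subpopulation's abundance, expressed as a z-score against the vehicle-well median. A Saccharomyces cerevisiae BY4741 community with four plasmids, each restoring one auxotrophy and encoding a distinct fluorescent protein, was pre-grown overnight to OD600 1.0, diluted to 0.3, and added at 70 µl to 384-well plates acoustically predosed with library drugs (10 µM final). It then grew 24 h in minimal SM medium before paraformaldehyde fixation and automated confocal microscopy, with single-auxotroph fluorescent strains setting thresholds and autofluorescence correction.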

[3] = test system: Saccharomyces cerevisiae BY4741 SeMeCo community; assay: z-score of subpopulation abundance vs DMSO median, subpopulation auxotrophic for M; higher = larger share of this subpopulation than in DMSO controls; conditions: 10 µM; 24 h; SM minimal medium; subpopulation (auxotrophy): M
How it was run: as §1

[4] = test system: Saccharomyces cerevisiae BY4741 SeMeCo community; assay: z-score of subpopulation abundance vs DMSO median, subpopulation auxotrophic for L; higher = larger share of this subpopulation than in DMSO controls; conditions: 10 µM; 24 h; SM minimal medium; subpopulation (auxotrophy): L
How it was run: as §1

[5] = test system: Saccharomyces cerevisiae BY4741 SeMeCo community; assay: z-score of subpopulation abundance vs DMSO median, subpopulation auxotrophic for U; higher = larger share of this subpopulation than in DMSO controls; conditions: 10 µM; 24 h; SM minimal medium; subpopulation (auxotrophy): U
How it was run: as §1

[6] = test system: Saccharomyces cerevisiae BY4741 SeMeCo community; assay: z-score of subpopulation abundance vs DMSO median, subpopulation auxotrophic for H; higher = larger share of this subpopulation than in DMSO controls; conditions: 10 µM; 24 h; SM minimal medium; subpopulation (auxotrophy): H
How it was run: as §1

[7] = test system: Saccharomyces cerevisiae BY4741 SeMeCo community; assay: z-score of subpopulation abundance vs DMSO median, subpopulation auxotrophic for LU; higher = larger share of this subpopulation than in DMSO controls; conditions: 10 µM; 24 h; SM minimal medium; subpopulation (auxotrophy): LU
How it was run: as §1

[8] = test system: Saccharomyces cerevisiae BY4741 SeMeCo community; assay: z-score of subpopulation abundance vs DMSO median, subpopulation auxotrophic for LM; higher = larger share of this subpopulation than in DMSO controls; conditions: 10 µM; 24 h; SM minimal medium; subpopulation (auxotrophy): LM
How it was run: as §1

[9] = test system: Saccharomyces cerevisiae BY4741 SeMeCo community; assay: z-score of subpopulation abundance vs DMSO median, subpopulation auxotrophic for HM; higher = larger share of this subpopulation than in DMSO controls; conditions: 10 µM; 24 h; SM minimal medium; subpopulation (auxotrophy): HM
How it was run: as §1

[10] = test system: Saccharomyces cerevisiae BY4741 SeMeCo community; assay: z-score of subpopulation abundance vs DMSO median, subpopulation auxotrophic for HU; higher = larger share of this subpopulation than in DMSO controls; conditions: 10 µM; 24 h; SM minimal medium; subpopulation (auxotrophy): HU
How it was run: as §1

[11] = test system: Saccharomyces cerevisiae BY4741 SeMeCo community; assay: z-score of subpopulation abundance vs DMSO median, subpopulation auxotrophic for UM; higher = larger share of this subpopulation than in DMSO controls; conditions: 10 µM; 24 h; SM minimal medium; subpopulation (auxotrophy): UM
How it was run: as §1

[12] = test system: Saccharomyces cerevisiae BY4741 SeMeCo community; assay: z-score of subpopulation abundance vs DMSO median, subpopulation auxotrophic for HL; higher = larger share of this subpopulation than in DMSO controls; conditions: 10 µM; 24 h; SM minimal medium; subpopulation (auxotrophy): HL
How it was run: as §1

[13] = test system: Saccharomyces cerevisiae BY4741 SeMeCo community; assay: z-score of subpopulation abundance vs DMSO median, subpopulation auxotrophic for HLU; higher = larger share of this subpopulation than in DMSO controls; conditions: 10 µM; 24 h; SM minimal medium; subpopulation (auxotrophy): HLU
How it was run: as §1

[14] = test system: Saccharomyces cerevisiae BY4741 SeMeCo community; assay: z-score of subpopulation abundance vs DMSO median, subpopulation auxotrophic for HLM; higher = larger share of this subpopulation than in DMSO controls; conditions: 10 µM; 24 h; SM minimal medium; subpopulation (auxotrophy): HLM
How it was run: as §1

[15] = test system: Saccharomyces cerevisiae BY4741 SeMeCo community; assay: z-score of subpopulation abundance vs DMSO median, subpopulation auxotrophic for HUM; higher = larger share of this subpopulation than in DMSO controls; conditions: 10 µM; 24 h; SM minimal medium; subpopulation (auxotrophy): HUM
How it was run: as §1

[16] = test system: Saccharomyces cerevisiae BY4741 SeMeCo community; assay: z-score of subpopulation abundance vs DMSO median, subpopulation auxotrophic for HLUM; higher = larger share of this subpopulation than in DMSO controls; conditions: 10 µM; 24 h; SM minimal medium; subpopulation (auxotrophy): HLUM
How it was run: as §1

[17] = test system: Saccharomyces cerevisiae BY4741 SeMeCo community; assay: z-score of subpopulation abundance vs DMSO median, subpopulation auxotrophic for LUM; higher = larger share of this subpopulation than in DMSO controls; conditions: 10 µM; 24 h; SM minimal medium; subpopulation (auxotrophy): LUM
How it was run: as §1

SMILES	mean cell size [1]	z-score of prototroph abundance [2]	z-score of subpopulation abundance [3]	z-score of subpopulation abundance [4]	z-score of subpopulation abundance [5]	z-score of subpopulation abundance [6]	z-score of subpopulation abundance [7]	z-score of subpopulation abundance [8]	z-score of subpopulation abundance [9]	z-score of subpopulation abundance [10]	z-score of subpopulation abundance [11]	z-score of subpopulation abundance [12]	z-score of subpopulation abundance [13]	z-score of subpopulation abundance [14]	z-score of subpopulation abundance [15]	z-score of subpopulation abundance [16]	z-score of subpopulation abundance [17]
CCCNC(C)C(=O)Nc1ccccc1C (stereo not drawn) [Prilocaine hydrochloride]	12.28 ± 0.063	-0.24	-0.36	0.41	0.86	-0.67	1.11	0.83	-0.46	0.08	0.54	0.03	-0.01	-0.05	-0.27	0.58	–
C[C@]12CC[C@@H]3c4ccc(O)cc4CC[C@H]3[C@@H]1C[C@@H](O)[C@@H]2O [Estriol]	12.41 ± 0.12	0.65	-0.11	0.63	-0.19	0.24	-0.08	0.01	-0.18	-0.16	-0.62	-0.01	-0.08	0.3	-0.83	-0.69	–
COc1ccc2cc3[n+](cc2c1OC)CCc1cc2c(cc1-3)OCO2 [Berberine Sulfate]	12.3 ± 0.28	-0.5	0.74	-1.84	1.36	-0.31	-0.21	-0.28	0.24	0.8	–	-0.5	0.06	0.13	0.71	-0.34	-0.27
N[C@@H](C(=O)N[C@@H]1C(=O)N2C(C(=O)O)=C(Cl)CS[C@H]12)c1ccccc1 [Cefaclor]	12.45 ± 0.095	-0.66	0.46	0.23	0.82	0.49	0.23	0.52	0.64	0.41	0.24	-0.05	-0.22	0.3	0.37	0.66	–
CN(Cc1ccc(C(C)(C)C)cc1)Cc1cccc2ccccc12 [Butenafine HCl]	12.2 ± 0.22	–	0.23	-0.23	-1.08	–	-1.41	-0.39	-1.43	-0.86	-1.21	-0.63	-0.68	-0.42	-1.45	0.01	-0.75
C[C@@H](CN1CC(=O)NC(=O)C1)N1CC(=O)NC(=O)C1 [Dexrazoxane HCl (ICRF-187, ADR-529)]	12.49 ± 0.096	0.46	0.18	-1.96	0.64	–	-0.36	-1.65	-0.36	-0.7	0.22	-1.52	-1.07	-0.81	-0.23	-0.79	–
Nc1ccc(S(=O)(=O)NC(=O)c2ccccc2)cc1 [Sulfabenzamide]	12.5 ± 0.4	–	-0.05	-0.13	-0.51	-0.19	-0.03	-0.72	-0.23	-0.03	–	-0.91	0.61	0.11	-1.03	0.15	-0.19
O=C(O)c1ccccc1O [Salicylic acid]	12.4 ± 0.14	0.79	-0.07	-0.26	-0.01	-0.17	-0.68	-0.74	0.33	-1	-0.89	-0.19	-0.57	-1.09	-1.03	-0.68	–
C#CCN[C@@H]1CCc2ccccc21 [Rasagiline]	12.26 ± 0.11	0.01	-0.39	-0.1	0.2	-0.48	0.78	-0.61	-0.4	0	–	-0.5	-0.13	-0.17	-0.36	0.12	0.07
C[C@@H]1O[C@@H]1P(=O)(O)O [Fosfomycin Disodium]	12 ± 0.14	–	-0.48	0.72	-0.22	0.63	0.6	-0.25	-0.52	0.04	-0.18	0.86	0.52	-0.12	-0.19	-0.05	0.06
Cn1nnc(-c2ccc(-c3ccc(N4C[C@H](COP(=O)(O)O)OC4=O)cc3F)cn2)n1 [Tedizolid Phosphate]	12.5 ± 0.29	–	-0.15	-1.36	0.63	-0.61	-0.94	-2.14	-0.87	-0.46	-0.77	–	-0.8	-0.8	-0.98	-0.73	-1.05
C[C@@H](O)[C@H]1C(=O)N2C(C(=O)O)=C(S[C@@H]3CN[C@H](C(=O)N(C)C)C3)[C@H](C)[C@H]12 [Meropenem Trihydrate]	12.6 ± 0.27	–	0.89	0.38	-0.82	1.09	0.63	0.14	1.13	-0.59	-0.82	0.55	0.91	0.4	-0.48	-0.25	-0.3
CC[C@H](C)[C@H](N)C1=N[C@H](C(=O)N[C@@H](CC(C)C)C(=O)N[C@H](CCC(=O)O)C(=O)N[C@H](C(=O)N[C@H]2CCCCNC(=O)[C@H](CC(N)=O)NC(=O)[C@@H](CC(=O)O)NC(=O)[C@H](Cc3cnc[nH]3)NC(=O)[C@@H](Cc3ccccc3)NC(=O)[C@H]([C@@H](C)CC)NC(=O)[C@@H](CCCN)NC2=O)[C@@H](C)CC)CS1 [Bacitracin]	12 ± 0.24	-2.14	-0.01	1.05	0.29	3.13	0.64	1.28	1.2	2.07	–	3.67	3.61	1.35	1.59	1.51	0.84
CC(C(O)c1ccc(O)cc1)N1CCC(Cc2ccccc2)CC1 (stereo not drawn) [Ifenprodil Tartrate]	12.5 ± 0.24	–	-0.68	-0.15	0.69	-0.73	-0.38	-0.75	-0.88	-0.43	-0.03	-1.19	-1.12	-0.92	-1.27	-1.11	-0.99
Cc1ccsc1/C=C/C1=NCCCN1C [Morantel tartrate]	12.28 ± 0.098	–	0.85	-1.36	0.23	-1.74	0.13	-0.48	-0.19	0.3	–	-0.87	-0.25	-0.2	-0.08	-0.47	-0.24
O=C(O)CCc1nc(-c2ccccc2)c(-c2ccccc2)o1 [Oxaprozin]	13 ± 0.46	–	-1.37	-0.53	-1.97	-0.36	-2.1	-1	-0.83	-1.46	-3.67	-0.56	-0.7	-0.64	-1.67	-0.44	-1.68
CC(=O)OCC[N+](C)(C)C [Acetylcholine iodide]	12.42 ± 0.1	–	-0.32	-0.73	0.13	-0.21	-0.57	-0.62	-1.48	-0.12	-0.32	-0.89	0.05	-1.52	-0.36	-1.3	-1.27
COC(=O)C1=C(C)NC(C)=C(C(=O)OCC(C)C)C1c1ccccc1[N+](=O)[O-] (stereo not drawn) [Nisoldipine]	12.2 ± 0.14	-0.75	0.83	0.49	-0.48	0.84	-0.62	1.4	0.97	0.04	–	–	0.34	0.45	1.07	1.09	0.88
C[N+](C)(C)CCOC(=O)CCC(=O)OCC[N+](C)(C)C [Succinylcholine Chloride Dihydrate]	12 ± 0.24	–	1.02	-0.65	0.38	-0.95	-1.48	0.01	0.1	-0.93	0.5	-0.8	-0.97	-0.3	-0.03	0.02	-0.49
CCn1cc(C(=O)O)c(=O)c2cc(F)c(N3CCN(C)CC3)cc21 [Pefloxacin Mesylate]	12.48 ± 0.059	0.1	-0.16	-0.33	–	-0.3	-0.06	0	0.05	-0.36	-0.04	–	-0.54	-0.1	-0.57	-0.95	0.18
